Assay results: PubChem BioAssay (NCATS)
Several values for one entry are separate records, joined by “and”; a condition that tells them apart may be missing. Equal entries are not always repeated. Inconclusive results are not listed. Activity calls are given as the source filed them. Unless noted, calls follow the shape of the dose curve; as a rule, active = well fitted cell-killing curve with a large enough effect; inconclusive = small, poorly fitted or top-dose-only effect; inactive = flat fitted curve, though single readings scatter.

Legend:
[1] = Cell Viability - LYMP2-023 (AID 975);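 also: cellular ATP measured by luciferase luminescence as viability proxy; series mostly up to about 92 µM; plate controls were DMSO only for no effect and 92 µM tetraoctylammonium bromide control for full effect; nearly all actives have a fitted effect of over 55% in size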
Outline: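 2500 cells/well, 5 hr 37 C; cpd 24 hr 37 C; CellTiter-Glo, 30 min RT; luminescence. qHTS conc-response, Hill fit -> AC50. Pos ctrl tetraoctylammonium bromide.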

[2] = Cell Viability - LYMP2-025 (AID 976);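 also: series mostly up to about 92 µM; plate controls were DMSO only for no effect and tetraoctylammonium bromide control for full effect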
Outline: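 Seed 2500 LYMP2-025 cells/well; 5 hr at 37 C; add compound; 24 hr at 37 C; add CellTiter-Glo; 30 min RT; read luminescence. AC50 from Hill-modelled concentration-response.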

[3] = Cell Viability - LYMP2-002 (AID 977);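 also: series mostly up to about 92 µM; plate controls were DMSO only for no effect and 92 µM tetraoctylammonium bromide for full effect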
Outline: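 Luminescent ATP readout (CellTiter-Glo, 30 min room temperature) after 24 h compound exposure at 37 C of a human lymphoblastoid line, 2500 cells/well. AC50 values derived by standard Hill fitting of qHTS concentration-response data.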

[4] = Cell Viability - LYMP2-006 (AID 978); also: series mostly up to about 92 µM; % is scaled to controls: 0 for no effect and ±100 for the full control effect; nearly all actives have a fitted effect of over 60% in size
Outline: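 Concentration-dependent loss of intracellular ATP in a human lymphoblastoid line after 24 hr treatment at 37 C was measured by CellTiter-Glo luminescence, with AC50 values obtained from standard Hill-equation modelling.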

[5] = Cell Viability - LYMP2-007 (AID 979);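 also: cells exposed to compound for 24 h before reading; 0% = DMSO only and the negative end = 92 µM tetraoctylammonium bromide; nearly all actives have a fitted effect of over 60% in size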
Outline: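 Luminescent ATP signal (CellTiter-Glo) serves as the viability read-out after 24 hr compound treatment of lymphoblastoid cells in complete medium at 37 C. Concentration-response data were fitted to the Hill equation to give AC50 values.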

[6] = Cell Viability - LYMP2-008 (AID 980); also: % is scaled to controls: 0 for no effect and ±100 for the full control effect; nearly all actives have a fitted effect of over 60% in size
Outline: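 qHTS, human lymphoblastoid line, 2500 cells/well; 5 hr preincubation, 24 hr compound, 37 C. CellTiter-Glo ATP luminescence. AC50 via Hill equation. Tetraoctylammonium bromide positive control.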

[7] = Cell Viability - LYMP2-010 (AID 981); also: % is scaled to controls: 0 for no effect and ±100 for the full control effect; nearly all actives have a fitted effect of over 55% in size
Outline: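 Luminescent ATP signal (CellTiter-Glo) served as the viability read-out. Cells of the human lymphoblastoid line were treated with compound over a concentration range for 24 hours at 37 C, and AC50 values came from Hill-equation modeling.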

[8] = Cell Viability - LYMP2-012 (AID 982);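 also: cellular ATP by luciferase luminescence where a drop means cytotoxicity; cells exposed to compound for one day before reading; 0% = DMSO only and full loss = 92 µM tetraoctylammonium bromide; nearly all actives have a fitted effect of over 55% in size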
[9] = Cell Viability - LYMP2-014 (AID 983);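 also: series mostly up to about 92 µM; plate controls were DMSO only for no effect and 92 µM tetraoctylammonium bromide for full effect; nearly all actives have a fitted effect of over 50% in size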
Outline: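 Luminescent ATP signal (CellTiter-Glo, 30 min at room temperature) serves as the viability read-out after 24 hr compound exposure at 37 C. Cells were seeded at 2500 per well and settled 5 hr beforehand.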

[10] = Cell Viability - LYMP2-016 (AID 984); also: % is scaled to controls: 0 for no effect and ±100 for the full control effect; nearly all actives have a fitted effect of over 55% in size
Outline: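 Acute toxicity in a Coriell human lymphoblastoid line is scored as loss of intracellular ATP over 24 h of treatment in complete medium. CellTiter-Glo signal is fitted across concentrations with the Hill equation to give AC50.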

[11] = Cell Viability - LYMP2-018 (AID 985);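 also: plate controls were DMSO only for no effect and tetraoctylammonium bromide at 92 µM for full effect; nearly all actives have a fitted effect of over 50% in size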
Outline: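 Luminescent ATP signal (CellTiter-Glo, read after 30 min at room temperature) reports viable cells after 24 hr compound treatment at 37 C. Concentration-response data were fitted to the standard Hill equation for AC50.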

[12] = Cell Viability - LYMP2-020 (AID 986)
Outline: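 Luminescent ATP signal (CellTiter-Glo, 30 min at room temperature) is the read-out after 24 h compound treatment of lymphoblastoid cells at 37 C. AC50 values come from Hill-equation fits across concentrations.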

[13] = Cell Viability - LYMP2-022 (AID 987)
Outline: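 qHTS: human lymphoblastoid cells 2500/well; 5 hr 37 C; cpd added; 24 hr 37 C; CellTiter-Glo, 30 min RT; luminescence. AC50 via Hill fit; tetraoctylammonium bromide positive ctrl.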

[14] = Cell Viability - LYMP2-024 (AID 988);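 also: plate controls were DMSO only for no effect and 92 µM tetraoctylammonium bromide for full effect; nearly all actives have a fitted effect of over 60% in size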
Outline: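 Steps: seed 2500 cells/well, 5 hr 37 C; add compound, 24 hr 37 C; add CellTiter-Glo, 30 min room temperature; read luminescence. AC50 derived by Hill modelling of concentration-dependent ATP loss.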

[15] = Cell Viability - LYMP2-026 (AID 989); also: % is scaled to controls: 0 for no effect and ±100 for the full control effect; nearly all actives have a fitted effect of over 50% in size
Outline: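 Luminescent ATP signal (CellTiter-Glo, 30 min room temperature) measures viable lymphoblastoid cells after 24 hr compound treatment at 37 C. Decreased ATP reflects acute toxicity; AC50 values come from Hill-equation modeling.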

[16] = Cell Viability - LYMP1-002 - Assay at 24 hr (AID 993); also: % is scaled to controls: 0 for no effect and ±100 for the full control effect
Outline: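 Cells plated 2500/well, 5 hr 37 C; compounds added, 24 hr 37 C; CellTiter-Glo added, 30 min RT; luminescence read. Tetraoctylammonium bromide positive control. Hill-equation AC50.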

[17] = Cell Viability - LYMP1-002 - Assay at 40 hr (AID 994)
Outline: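 Luminescent ATP signal served as the viability readout, with decreases taken as toxicity. Cells were treated with compounds across a concentration range for 40 hours at 37 C, and AC50 values came from standard Hill modeling.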

[18] = target: Estrogen receptor (Homo sapiens) (UniProt P03372); test: qHTS assay for small molecule antagonists of estrogen receptor alpha signaling (AID 588513; active = well fitted curve in the direction sought with a large enough effect in the signal ratio, with a control signal flat, not every such curve was filed as active; the % refers to the signal ratio; also: % is scaled to controls: 0 for no effect and ±100 for the full control effect)
Sequence of Estrogen receptor (Homo sapiens) (P03372 whole entry, looked up): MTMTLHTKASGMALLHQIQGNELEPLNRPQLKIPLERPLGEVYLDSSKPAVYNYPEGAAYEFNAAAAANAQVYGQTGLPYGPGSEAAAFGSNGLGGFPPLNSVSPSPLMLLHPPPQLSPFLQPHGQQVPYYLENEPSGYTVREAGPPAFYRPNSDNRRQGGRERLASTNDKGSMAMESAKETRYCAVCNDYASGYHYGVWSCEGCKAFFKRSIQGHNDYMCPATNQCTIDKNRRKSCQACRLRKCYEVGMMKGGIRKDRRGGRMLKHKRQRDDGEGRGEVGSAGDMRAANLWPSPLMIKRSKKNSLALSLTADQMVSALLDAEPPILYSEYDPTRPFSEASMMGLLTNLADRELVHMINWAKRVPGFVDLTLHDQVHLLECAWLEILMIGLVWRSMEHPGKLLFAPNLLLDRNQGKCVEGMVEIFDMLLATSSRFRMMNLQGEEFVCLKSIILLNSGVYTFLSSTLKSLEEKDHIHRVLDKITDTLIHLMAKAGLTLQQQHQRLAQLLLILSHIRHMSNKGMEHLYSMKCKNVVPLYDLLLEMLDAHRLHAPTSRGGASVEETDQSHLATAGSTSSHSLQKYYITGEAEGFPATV
Outline: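 Cells were plated at 5000/well and incubated 4 h at 37 C. Compounds were added as 1:2 dilution series, duplicates. 17-beta-estradiol (0.5nM final) was added for 18 h before CCF4 detection.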

[19] = target: Estrogen receptor (Homo sapiens) (UniProt P03372); test: qHTS assay for small molecule agonists of estrogen receptor alpha signaling (AID 588514; calls by dose curve;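 also: 0% = vehicle only and 100% = reference agonist; nearly all actives have a fitted effect of over 70% in size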)
Outline: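 Cells were plated at 5000/well, incubated 4 hrs at 37 C, dosed with compound titration series, incubated 18 hrs at 37 C, loaded with CCF4 dye for 2 hrs at RT, then fluorescence was read.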

[20] = target: Glucocorticoid receptor (Homo sapiens) (UniProt P04150); test: qHTS assay for small molecule agonists of glucocorticoid receptor signaling (AID 588532; active = well fitted curve in the direction sought with a large enough effect in the signal ratio, with a control signal flat; the % refers to the signal ratio;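 also: 100% = dexamethasone at 0.1 µM and 0% = DMSO only wells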); conditions: HeLa MMTV-bla, beta-lactamase ratio, agonist, 18 h; hits give high values; percent of dexamethasone control, DMSO zero
Sequence of Glucocorticoid receptor (Homo sapiens) (P04150 whole entry, looked up): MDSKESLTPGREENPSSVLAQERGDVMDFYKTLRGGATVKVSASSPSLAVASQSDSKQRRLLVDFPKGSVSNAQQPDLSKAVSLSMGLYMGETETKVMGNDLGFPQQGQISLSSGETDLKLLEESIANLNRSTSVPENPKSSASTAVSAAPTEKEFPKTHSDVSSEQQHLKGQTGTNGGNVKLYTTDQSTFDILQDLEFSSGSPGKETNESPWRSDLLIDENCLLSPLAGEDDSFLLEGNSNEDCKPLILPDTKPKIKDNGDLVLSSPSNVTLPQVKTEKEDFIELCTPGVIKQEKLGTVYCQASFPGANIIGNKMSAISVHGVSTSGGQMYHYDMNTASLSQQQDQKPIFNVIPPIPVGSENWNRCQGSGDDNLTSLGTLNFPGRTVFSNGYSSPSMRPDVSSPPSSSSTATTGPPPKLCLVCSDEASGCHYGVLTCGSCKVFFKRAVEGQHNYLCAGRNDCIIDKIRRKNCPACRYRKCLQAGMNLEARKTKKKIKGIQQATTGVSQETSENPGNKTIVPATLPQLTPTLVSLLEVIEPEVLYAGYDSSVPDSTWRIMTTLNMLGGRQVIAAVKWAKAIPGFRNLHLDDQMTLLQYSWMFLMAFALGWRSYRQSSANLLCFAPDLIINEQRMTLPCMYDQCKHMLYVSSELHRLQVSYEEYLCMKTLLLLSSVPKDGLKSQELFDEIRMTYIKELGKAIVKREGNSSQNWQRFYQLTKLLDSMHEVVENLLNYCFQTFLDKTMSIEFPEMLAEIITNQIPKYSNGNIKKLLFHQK
Outline: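 MMTV-bla HeLa, beta-lactamase reporter; medium with 1% charcoal/dextran-stripped FBS; cpds up to 92 uM, 18 h, 37 C; CCF4 readout 460/530 nm; Hill fit → EC50, efficacy vs 0.1 uM dexamethasone = 100%.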

[21] = target: Glucocorticoid receptor (Homo sapiens) (UniProt P04150); test: qHTS assay for small molecule antagonists of glucocorticoid receptor signaling (AID 588533; active = well fitted inhibition curve with a large enough effect in the signal ratio, with a control signal flat, not every such curve was filed as active; the % refers to the signal ratio;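 also: cells stimulated with 2 nM dexamethasone as agonist; % is scaled to controls: 0 for no effect and ±100 for the full control effect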)
Outline: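 Antagonist-mode qHTS: compound titrations added to GRE-bla HeLa cells, then dexamethasone 2 nM final; 18 h, 37 C. CCF4 FRET fluorescence normalized to dexamethasone and DMSO; IC50 from Hill fit.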

[22] = target: Peroxisome proliferator-activated receptor gamma (Homo sapiens) (UniProt P37231); test: qHTS assay for small molecule agonists of peroxisome proliferator-activated receptor gamma signaling (AID 588536; active = well fitted curve in the direction sought with a large enough effect in the signal ratio, with a control signal flat, not every such curve was filed as active; the % refers to the signal ratio;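 also: 0% = DMSO basal wells and 100% = rosiglitazone at 2 µM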)
Sequence of Peroxisome proliferator-activated receptor gamma (Homo sapiens) (P37231 whole entry, looked up): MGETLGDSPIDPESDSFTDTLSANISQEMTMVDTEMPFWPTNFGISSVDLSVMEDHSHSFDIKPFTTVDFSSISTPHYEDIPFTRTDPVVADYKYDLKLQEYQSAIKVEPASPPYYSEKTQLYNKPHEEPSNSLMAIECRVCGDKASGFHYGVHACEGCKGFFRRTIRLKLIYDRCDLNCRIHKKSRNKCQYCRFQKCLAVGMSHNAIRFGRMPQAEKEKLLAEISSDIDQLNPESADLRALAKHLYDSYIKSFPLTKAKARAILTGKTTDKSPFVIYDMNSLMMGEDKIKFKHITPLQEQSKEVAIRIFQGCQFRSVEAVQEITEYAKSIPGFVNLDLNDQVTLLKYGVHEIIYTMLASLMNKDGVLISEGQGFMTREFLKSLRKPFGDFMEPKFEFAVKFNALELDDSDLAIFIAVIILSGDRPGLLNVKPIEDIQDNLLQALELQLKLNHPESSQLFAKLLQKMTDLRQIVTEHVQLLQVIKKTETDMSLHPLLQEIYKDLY
Outline: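 GeneBLAzer PPAR-gamma-UAS-bla HEK293 cells in 1% charcoal/dextran-treated FBS medium were treated 16 h at 37 C with compounds. Beta-lactamase activity was read by CCF4 ratio (460/530 nm). Response was normalized to 2 uM rosiglitazone (100%) and DMSO, then Hill-fitted for EC50 and efficacy.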

[23] = target: Vitamin D3 receptor (Homo sapiens) (UniProt P11473); test: qHTS assay for small molecule antagonists of vitamin D receptor signaling (AID 588541; calls by dose curve;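 also: receptor activated by calcitriol during compound treatment; series mostly up to about 77 µM; % is scaled to controls: 0 for no effect and ±100 for the full control effect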)
Sequence of Vitamin D3 receptor (Homo sapiens) (P11473 whole entry, looked up): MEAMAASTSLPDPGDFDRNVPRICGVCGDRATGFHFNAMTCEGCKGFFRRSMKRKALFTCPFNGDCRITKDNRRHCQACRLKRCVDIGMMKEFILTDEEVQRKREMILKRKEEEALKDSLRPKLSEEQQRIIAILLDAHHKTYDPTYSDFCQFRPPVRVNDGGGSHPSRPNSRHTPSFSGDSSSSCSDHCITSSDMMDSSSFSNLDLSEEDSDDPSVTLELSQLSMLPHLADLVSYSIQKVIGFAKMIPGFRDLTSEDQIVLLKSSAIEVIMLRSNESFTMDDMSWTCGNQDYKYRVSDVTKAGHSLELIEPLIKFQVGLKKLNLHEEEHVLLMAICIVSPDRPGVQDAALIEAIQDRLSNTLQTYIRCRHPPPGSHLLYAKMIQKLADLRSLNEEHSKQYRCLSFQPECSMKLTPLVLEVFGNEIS
Outline: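 VDR-UAS-bla HEK293T cells (2000/well, 2% charcoal-stripped FBS) were treated with titrated compounds plus 1-alpha,25-dihydroxyvitamin D3 (50 nM or 3 nM final) for 16 h at 37 C. CCF4 beta-lactamase fluorescence was read; Hill fits gave IC50.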

CCCCOC(=O)c1ccccc1C(=O)OCCCC
inactive: Potency [1] | Potency [2] | Potency [3] | Potency [4] | Potency [5] | Potency [6] | Potency [7] | Potency [8] | Potency [9] | Potency [10] | Potency [11] | Potency [12] | Potency [13] | Potency [14] | Potency [15] | Potency [16] | Potency [17] | Potency [18] | Potency [19] | activation [20] -1.41% and -0.473% | Potency [21] | outcome [22] | outcome [23]
